From PubChem BioAssay
Shiga inhibitor: A qHTS for Small Molecule Inhibitors of Shiga Toxin. Vero cells, Shiga toxin protein synthesis inhibition reporter. inhibition, % at 38.7 µM. actives 9.2% (n = 290,000). AID 2315, 2010; in the data active means inhibition mostly above about 28%, no sharp cut-off; inactive means mostly below about 43%
Vaccinia mCherry: qHTS for Stage-Specific Inhibitors of Vaccinia Orthopoxvirus: mCherry Reporter Primary qHTS; Potency, µM (highest dose often 36.5 µM), most hits filed as inhibitors; actives 0.63% (n = 310,000); Vaccinia virus mCherry reporter infection, fluorescence; calls by dose curve; tested in A549 cells; further: nearly all actives have a fitted effect of over 35% in size
LASV entry inh: qHTS for Inhibitors of binding or entry into cells for Lassa Virus; actives 1.2% (n = 300,000); Potency, µM (top dose mostly 37.9 µM), usual class: inhibitors; Lassa virus pseudotype entry inhibition, cell reporter; AID 540256, 2011; calls by dose curve; tested in HEK293 cells; further: nearly all actives have a fitted effect of over 50% in size
Cycloheximide cs: Cycloheximide Counterscreen for Small Molecule Inhibitors of Shiga Toxin | AID 2314, 2010 | actives 12% (n = 300,000) | cell reporter, cycloheximide protein synthesis inhibition counterscreen | max response, %; in the data active means max response mostly above about 13%, no sharp cut-off; inactive means mostly below about 14%; further: read at 38.3 µM for the half of the compounds with a filed dose
Marburg entry inh: qHTS for inhibitors of binding or entry into cells for Marburg Virus; actives 1.8% (n = 300,000); Potency, µM (highest dose often 37.8 µM), most hits filed as inhibitors; Marburg virus pseudotyped entry inhibition, cell reporter; calls by dose curve; tested in HEK293 cells
VACV Venus inh: qHTS for Stage-Specific Inhibitors of Vaccinia Orthopoxvirus: Venus Reporter Primary qHTS | Vaccinia virus Venus reporter expression, fluorescence | Potency, µM (series often up to 36.5 µM), actives largely listed as inhibitors | actives 0.46% (n = 330,000); calls by dose curve; tested in A549 cells; further: nearly all actives have a fitted effect of over 30% in size
Of the large screens only hits and unclear results are named; the others gave an inactive call. This is one part of a sample in which hits are shown more often than they occur.

CCc1cccc2c(C(=O)C(NC(C)CC)c3ccccc3)c[nH]c12 (stereo not drawn)	Vaccinia mCherry inconclusive, LASV entry inh 16µM, Marburg entry inh 12µM
Clc1ccccc1CONc1ncnc2nonc12	Shiga inhibitor active, Cycloheximide cs 31 (no result: Vaccinia mCherry, VACV Venus inh)
CN1CCN(c2ccc(NC(=O)Cc3ccccc3)cc2)CC1	Shiga inhibitor 75, Cycloheximide cs 55
COc1ccc(/C(C)=N/N=C(N)N)c(O)c1	Marburg entry inh inconclusive
O=C(NNC(=O)c1ccc(Cl)c(Cl)c1)c1ccncc1	none (no result: Shiga inhibitor, Cycloheximide cs)
CC(C)(C)c1ccc(C(O)c2ncc(-c3cccc(F)c3)[nH]2)cc1 (stereo not drawn)	none (no result: Shiga inhibitor, LASV entry inh, Cycloheximide cs, Marburg entry inh)
Cc1noc(C)c1COc1ccc(C(=O)N2CCC(C)CC2)cc1	Marburg entry inh inconclusive (no result: Shiga inhibitor, Cycloheximide cs)
COc1ccc(-c2nc3ccccc3s2)cc1NC(=O)COc1ccc(C)cc1	LASV entry inh inconclusive, Marburg entry inh inconclusive (no result: Shiga inhibitor, Cycloheximide cs)
Cc1cccnc1-c1cccc2c1OC(CNC(=O)Cc1c(C)noc1C)C2 (stereo not drawn)	none (no result: Shiga inhibitor, LASV entry inh, Cycloheximide cs, Marburg entry inh)
COc1cc(C2Nc3ccccc3C(=O)N2Cc2ccco2)ccc1O (stereo not drawn)	none (no result: Shiga inhibitor, LASV entry inh, Cycloheximide cs, Marburg entry inh)
Cn1nnnc1Sc1ncnc2scc(-c3ccc(F)cc3)c12	Vaccinia mCherry 10µM, LASV entry inh 4.1µM, Marburg entry inh 8.2µM, VACV Venus inh inconclusive
Cc1cc(C)c(C#N)c(Sc2ccccc2N)n1	Shiga inhibitor 71.7, Cycloheximide cs 31.9
O=C1CC(c2nc3ccccc3n2CCCOc2ccccc2)CN1c1ccc(F)cc1 (stereo not drawn)	none (no result: Shiga inhibitor, Cycloheximide cs)
CCCC(=O)NC1=C(Cl)C(=O)c2ccccc2C1=O	LASV entry inh inconclusive, Marburg entry inh inconclusive (no result: Shiga inhibitor, Cycloheximide cs)
N#Cc1nc(COc2cccc(Cl)c2)oc1NCc1ccco1	Vaccinia mCherry inconclusive, Cycloheximide cs 50 (no result: LASV entry inh, Marburg entry inh)
CCC1(c2ccccc2)NC(=S)N(c2ccc(C)c(C)c2)N1 (stereo not drawn)	Shiga inhibitor 36.0, Cycloheximide cs 39.7
Cc1ccc(-c2noc(CCCC(=O)NCc3ccco3)n2)cc1	none (no result: Shiga inhibitor, Cycloheximide cs)
Cn1c(=O)c2c(ncn2Cc2ccc(Cl)cc2)n(C)c1=O	LASV entry inh inconclusive, Marburg entry inh inconclusive
CCOC(=O)c1[nH]c(C)c(CCC(=O)Nc2cc(Cl)c(OC)cc2OC)c1C	none (no result: Shiga inhibitor, Cycloheximide cs, Marburg entry inh)
Nc1cc(-c2ccc(Br)cc2)nn1Cc1ccccc1	Shiga inhibitor 91, Vaccinia mCherry inconclusive, LASV entry inh inconclusive, Cycloheximide cs 54
Cc1cccc(-n2nnnc2SCC(=O)c2cc(C)n(Cc3ccco3)c2C)c1	Marburg entry inh inconclusive (no result: Vaccinia mCherry, VACV Venus inh)
Cc1ccccc1NC(=O)NCCCCc1ccccc1	Shiga inhibitor 38.6 (no result: Vaccinia mCherry, LASV entry inh, Marburg entry inh, VACV Venus inh)
CCc1ccc(NC(=S)N(CCCN2CCOCC2)Cc2ccccn2)cc1	Shiga inhibitor 31.4, Cycloheximide cs 39.2
CCOc1ccc(-c2cc3nc(C4CCN(C(=O)OC(C)(C)C)CC4)c(C(=O)Nc4cccc(Cl)c4C)cn3n2)cc1	Marburg entry inh inconclusive (no result: Shiga inhibitor, Cycloheximide cs)
Cc1ccc(-c2nn3c(C)nnc3c3ccccc23)cc1S(=O)(=O)NCCO	none
CCCN1CCN(CCCNC(=O)c2ccc3c(c2)sc2nc(-c4ccc(C)cc4)cn23)CC1	Vaccinia mCherry 7.08µM, VACV Venus inh inconclusive (no result: Shiga inhibitor, Cycloheximide cs, Marburg entry inh)
O=C(NCc1cccc(Cl)c1)c1ccc2c(c1)OCO2	Cycloheximide cs 21.1
O=C(COC(=O)c1cc(-c2cccs2)nc2ccccc12)c1ccc(Br)cc1	none (no result: Shiga inhibitor, Cycloheximide cs)
COc1cc(C=C(c2nc3ccccc3s2)c2nc3ccccc3s2)ccc1O	Cycloheximide cs 23, Marburg entry inh inconclusive
O=C(NNC(=S)NC(=O)c1ccccc1)c1cccnc1	none (no result: Vaccinia mCherry, LASV entry inh, Marburg entry inh, VACV Venus inh)
Cc1ccc(CN=C(N)Nc2nc(C)cc(C)n2)cc1	Vaccinia mCherry inconclusive, Marburg entry inh 11µM, VACV Venus inh inconclusive
COC(=O)C1=C(Nc2ccccc2NC(=O)CCCC(=O)O)CSC1	LASV entry inh inconclusive, Cycloheximide cs 14
O=C(O)CCN1C(=O)c2ccccc2C1=O	none
Cc1ccc(C(=O)Nc2cccc(-c3nc(CNC(=O)C4(C)CC4)c(C)o3)c2)s1	none (no result: Shiga inhibitor, LASV entry inh, Cycloheximide cs, Marburg entry inh)
O=C(C[C@@H]1C/C=C/CC[C@H](Cc2ccc(F)cc2)C(=O)OC[C@@H](Cc2ccccc2)NC1=O)N[C@H](CO)Cc1ccccc1	Vaccinia mCherry 10µM, VACV Venus inh 14µM (no result: Shiga inhibitor, LASV entry inh, Cycloheximide cs, Marburg entry inh)
COc1ccccc1N1CCN(/N=C/c2cccc(O)c2)CC1	Shiga inhibitor 85, Cycloheximide cs 29 (no result: Vaccinia mCherry, LASV entry inh, Marburg entry inh, VACV Venus inh)
CC(C)N1C(=O)c2ccccc2N(Cc2ccccc2)S1(=O)=O	none (no result: Vaccinia mCherry, LASV entry inh, Marburg entry inh, VACV Venus inh)
COc1ccc(CNC(=O)CCC2N=C3c4ccccc4N=C(SCc4cccc(F)c4)N3C2=O)cc1 (stereo not drawn)	LASV entry inh inconclusive (no result: Shiga inhibitor, Cycloheximide cs, Marburg entry inh)
